# Laboratory results: paper PMC7862700, “An all-to-all approach to the identification of sequence-specific readers for epigenetic DNA modifications on cytosine”
# Tests used:
# Experiment in all cases: DAPPL (digital affinity profiling via proximity ligation, sequencing); 10 mM Tris-HCl pH 7.5, 50 mM NaCl, 1 mM DTT, 4% glycerol, room temperature, 30 min; GST-TFs on glutathione beads, 16-mer random dsDNA library, 0.1% formaldehyde crosslink after washing; high values mean tight binding
# FLI1 = target: T1, FLI1 (Homo sapiens, UniProt Q01543 1-452); conditions: protein: recombinant; tags: N-terminal GST; dsDNA, one strand shown
# T1 sequence: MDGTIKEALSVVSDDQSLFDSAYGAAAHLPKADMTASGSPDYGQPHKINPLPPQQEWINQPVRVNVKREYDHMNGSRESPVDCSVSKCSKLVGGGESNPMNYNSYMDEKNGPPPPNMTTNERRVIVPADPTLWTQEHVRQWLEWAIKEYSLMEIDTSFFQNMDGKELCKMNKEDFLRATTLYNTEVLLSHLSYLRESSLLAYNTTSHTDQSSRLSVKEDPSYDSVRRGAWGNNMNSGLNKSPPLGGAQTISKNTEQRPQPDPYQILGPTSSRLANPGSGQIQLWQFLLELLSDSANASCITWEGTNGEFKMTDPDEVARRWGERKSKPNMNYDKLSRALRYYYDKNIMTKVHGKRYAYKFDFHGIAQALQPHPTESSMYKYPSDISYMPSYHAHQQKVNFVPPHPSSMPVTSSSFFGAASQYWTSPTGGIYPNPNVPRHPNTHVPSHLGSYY
# Procedure, shortened: (§1)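 After expression in yeast as GST fusions, human transcription factors were bound to glutathione beads, DNA-barcoded and mixed with a tag-only sample. The pools were incubated with 200 nmole of a 16-mer random double-stranded DNA library in Tris/NaCl/DTT/glycerol buffer (30 min, room temperature), washed and crosslinked with 0.1% formaldehyde. Proximity ligation with BsaI/T4 ligase ran for 1 h at 37 °C, before PCR amplification and sequencing on an Illumina NextSeq500. Binding signal is a hexamer's read frequency for a factor divided by its frequency for the tag-only sample.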
# ELK1 = target: T2, ELK1 (Homo sapiens, UniProt P19419 1-428); conditions: protein: recombinant; tags: N-terminal GST; dsDNA, one strand shown
# T2 sequence: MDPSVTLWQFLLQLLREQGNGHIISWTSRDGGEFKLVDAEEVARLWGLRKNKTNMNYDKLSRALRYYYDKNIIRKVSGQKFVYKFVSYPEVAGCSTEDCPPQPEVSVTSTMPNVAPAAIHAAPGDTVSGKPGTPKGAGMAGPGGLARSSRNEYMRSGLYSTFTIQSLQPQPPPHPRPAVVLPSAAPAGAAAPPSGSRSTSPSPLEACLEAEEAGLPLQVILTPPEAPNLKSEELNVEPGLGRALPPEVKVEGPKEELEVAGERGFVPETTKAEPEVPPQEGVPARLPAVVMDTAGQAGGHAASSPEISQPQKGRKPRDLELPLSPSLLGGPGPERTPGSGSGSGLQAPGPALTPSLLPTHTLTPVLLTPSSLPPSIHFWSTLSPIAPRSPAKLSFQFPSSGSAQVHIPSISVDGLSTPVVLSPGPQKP
# Procedure, shortened: as §1
# GABPA = target: T3, GABPA (Homo sapiens, UniProt Q06546 1-454); conditions: protein: recombinant; tags: N-terminal GST; dsDNA, one strand shown
# T3 sequence: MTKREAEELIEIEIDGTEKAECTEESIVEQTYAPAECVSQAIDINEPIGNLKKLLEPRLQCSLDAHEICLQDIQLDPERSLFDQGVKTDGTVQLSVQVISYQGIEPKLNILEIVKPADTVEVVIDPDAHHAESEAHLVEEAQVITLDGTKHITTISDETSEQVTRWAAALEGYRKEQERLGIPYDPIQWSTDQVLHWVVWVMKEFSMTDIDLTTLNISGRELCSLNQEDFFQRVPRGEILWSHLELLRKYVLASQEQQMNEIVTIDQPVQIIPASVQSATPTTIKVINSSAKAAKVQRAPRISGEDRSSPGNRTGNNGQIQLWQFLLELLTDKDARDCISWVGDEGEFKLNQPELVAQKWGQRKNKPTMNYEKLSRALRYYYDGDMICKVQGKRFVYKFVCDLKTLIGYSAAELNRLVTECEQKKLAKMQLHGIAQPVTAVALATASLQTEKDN
# Procedure, shortened: as §1
# ERG = target: T4, ERG (Homo sapiens, UniProt P11308 1-479); conditions: protein: recombinant; tags: N-terminal GST; dsDNA, one strand shown
# T4 sequence: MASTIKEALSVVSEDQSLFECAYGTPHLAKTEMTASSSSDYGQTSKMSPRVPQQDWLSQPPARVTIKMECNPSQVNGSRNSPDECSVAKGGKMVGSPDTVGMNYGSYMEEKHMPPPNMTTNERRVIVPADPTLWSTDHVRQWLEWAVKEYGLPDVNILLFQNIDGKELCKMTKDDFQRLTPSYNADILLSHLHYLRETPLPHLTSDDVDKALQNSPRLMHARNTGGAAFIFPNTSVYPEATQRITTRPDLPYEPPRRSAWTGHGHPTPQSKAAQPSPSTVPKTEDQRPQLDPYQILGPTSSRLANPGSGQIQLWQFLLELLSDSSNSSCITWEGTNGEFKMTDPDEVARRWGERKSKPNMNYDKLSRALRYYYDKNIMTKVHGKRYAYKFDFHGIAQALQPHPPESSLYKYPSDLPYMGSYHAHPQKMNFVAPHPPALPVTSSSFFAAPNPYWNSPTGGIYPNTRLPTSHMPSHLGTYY
# Procedure, shortened: as §1
# ELF1 = ELF1 (Homo sapiens, UniProt P32519 1-619); conditions: protein: recombinant; tags: N-terminal GST; dsDNA, one strand shown
# Procedure, shortened: as §1
# EHF = target: T5, EHF (Homo sapiens, UniProt Q9NZC4 1-300); conditions: protein: recombinant; tags: N-terminal GST; dsDNA, one strand shown
# T5 sequence: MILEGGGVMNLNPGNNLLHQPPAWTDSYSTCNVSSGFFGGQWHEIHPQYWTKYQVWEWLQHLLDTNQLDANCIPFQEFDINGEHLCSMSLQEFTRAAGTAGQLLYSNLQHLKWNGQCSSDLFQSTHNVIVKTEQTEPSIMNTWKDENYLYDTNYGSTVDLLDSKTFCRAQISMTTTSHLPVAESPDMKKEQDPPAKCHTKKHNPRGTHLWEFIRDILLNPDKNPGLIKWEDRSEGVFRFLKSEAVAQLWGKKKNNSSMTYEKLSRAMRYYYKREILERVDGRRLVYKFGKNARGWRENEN
# Procedure, shortened: as §1
# SPI1 = SPI1 (Homo sapiens, UniProt P17947 1-270); conditions: protein: recombinant; tags: N-terminal GST; dsDNA, one strand shown
# Procedure, shortened: as §1
# SPIB = SPIB (Homo sapiens, UniProt Q01892 1-262); conditions: protein: recombinant; tags: N-terminal GST; dsDNA, one strand shown
# Procedure, shortened: as §1
# ELK3 = target: T6, ELK3 (Homo sapiens, UniProt P41970 1-407); conditions: protein: recombinant; tags: N-terminal GST; dsDNA, one strand shown
# T6 sequence: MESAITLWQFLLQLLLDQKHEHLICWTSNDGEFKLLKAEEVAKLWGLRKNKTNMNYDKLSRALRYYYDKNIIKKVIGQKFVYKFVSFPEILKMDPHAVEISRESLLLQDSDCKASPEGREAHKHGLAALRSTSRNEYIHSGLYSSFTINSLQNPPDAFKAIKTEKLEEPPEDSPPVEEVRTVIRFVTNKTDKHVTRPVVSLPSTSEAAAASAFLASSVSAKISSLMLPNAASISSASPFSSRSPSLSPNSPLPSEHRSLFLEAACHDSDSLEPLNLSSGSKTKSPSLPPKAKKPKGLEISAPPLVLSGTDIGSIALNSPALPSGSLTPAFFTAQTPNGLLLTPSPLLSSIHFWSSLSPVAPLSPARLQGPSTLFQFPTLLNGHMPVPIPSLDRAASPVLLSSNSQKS
# Procedure, shortened: as §1
# FEV = target: T7, FEV (Homo sapiens, UniProt Q99581 1-238); conditions: protein: recombinant; tags: N-terminal GST; dsDNA, one strand shown
# T7 sequence: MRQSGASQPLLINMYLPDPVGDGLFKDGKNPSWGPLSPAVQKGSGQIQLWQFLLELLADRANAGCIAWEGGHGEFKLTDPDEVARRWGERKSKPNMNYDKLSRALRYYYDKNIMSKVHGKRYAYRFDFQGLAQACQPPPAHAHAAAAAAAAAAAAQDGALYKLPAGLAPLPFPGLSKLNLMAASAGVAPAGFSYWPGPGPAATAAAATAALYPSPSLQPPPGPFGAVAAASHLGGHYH
# Procedure, shortened: as §1
# ETV5 = ETV5 (Homo sapiens, UniProt P41161 1-510); conditions: protein: recombinant; tags: N-terminal GST; dsDNA, one strand shown
# Procedure, shortened: as §1
# HSF1 = HSF1 (Homo sapiens, UniProt Q00613 1-529); conditions: protein: recombinant; tags: N-terminal GST; chain copies: 3; dsDNA, one strand shown
# Procedure, shortened: as §1
# SPIC = target: T8, SPIC (Homo sapiens, UniProt Q8N5J4 1-248); conditions: protein: recombinant; tags: N-terminal GST; dsDNA, one strand shown
# T8 sequence: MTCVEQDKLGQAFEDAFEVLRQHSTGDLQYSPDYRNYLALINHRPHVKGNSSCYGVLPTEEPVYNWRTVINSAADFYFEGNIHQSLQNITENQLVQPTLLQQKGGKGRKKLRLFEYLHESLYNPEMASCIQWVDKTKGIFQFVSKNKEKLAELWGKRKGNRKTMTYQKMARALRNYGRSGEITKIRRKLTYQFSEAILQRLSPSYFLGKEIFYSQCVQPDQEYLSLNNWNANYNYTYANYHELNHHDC
# Procedure, shortened: as §1
# ELF4 = ELF4 (Homo sapiens, UniProt Q99607 1-663); conditions: protein: recombinant; tags: N-terminal GST; dsDNA, one strand shown
# Procedure, shortened: as §1
# ELK4 = target: T9, ELK4 (Homo sapiens, UniProt P28324-2 1-405); conditions: protein: recombinant; tags: N-terminal GST; dsDNA, one strand shown
# T9 sequence: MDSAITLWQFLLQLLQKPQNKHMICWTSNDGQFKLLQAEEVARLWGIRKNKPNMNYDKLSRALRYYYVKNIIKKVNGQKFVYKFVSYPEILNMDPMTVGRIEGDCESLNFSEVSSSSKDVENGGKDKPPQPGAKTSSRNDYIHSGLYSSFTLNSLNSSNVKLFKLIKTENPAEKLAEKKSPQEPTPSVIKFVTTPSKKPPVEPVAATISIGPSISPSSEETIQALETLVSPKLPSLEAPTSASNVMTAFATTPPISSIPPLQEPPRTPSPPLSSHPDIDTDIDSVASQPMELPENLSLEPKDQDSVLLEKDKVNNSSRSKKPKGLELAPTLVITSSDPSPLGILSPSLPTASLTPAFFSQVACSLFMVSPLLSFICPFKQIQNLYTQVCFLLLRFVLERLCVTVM
# Procedure, shortened: as §1
# ETV2 = target: T10, ETV2 (Homo sapiens, UniProt O00321 1-342); conditions: protein: recombinant; tags: N-terminal GST; dsDNA, one strand shown
# T10 sequence: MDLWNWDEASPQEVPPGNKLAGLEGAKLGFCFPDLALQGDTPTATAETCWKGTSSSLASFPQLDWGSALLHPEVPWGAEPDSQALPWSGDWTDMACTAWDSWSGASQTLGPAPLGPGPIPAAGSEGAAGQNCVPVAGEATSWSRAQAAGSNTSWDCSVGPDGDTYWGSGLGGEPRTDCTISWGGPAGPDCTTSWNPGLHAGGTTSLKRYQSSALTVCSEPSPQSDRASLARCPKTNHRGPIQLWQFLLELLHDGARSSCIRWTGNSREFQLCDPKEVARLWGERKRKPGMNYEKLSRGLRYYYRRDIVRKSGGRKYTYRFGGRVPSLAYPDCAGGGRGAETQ
# Procedure, shortened: as §1
# ELF3 = target: T11, ELF3 (Homo sapiens, UniProt P78545 1-371); conditions: protein: recombinant; tags: N-terminal GST; dsDNA, one strand shown
# T11 sequence: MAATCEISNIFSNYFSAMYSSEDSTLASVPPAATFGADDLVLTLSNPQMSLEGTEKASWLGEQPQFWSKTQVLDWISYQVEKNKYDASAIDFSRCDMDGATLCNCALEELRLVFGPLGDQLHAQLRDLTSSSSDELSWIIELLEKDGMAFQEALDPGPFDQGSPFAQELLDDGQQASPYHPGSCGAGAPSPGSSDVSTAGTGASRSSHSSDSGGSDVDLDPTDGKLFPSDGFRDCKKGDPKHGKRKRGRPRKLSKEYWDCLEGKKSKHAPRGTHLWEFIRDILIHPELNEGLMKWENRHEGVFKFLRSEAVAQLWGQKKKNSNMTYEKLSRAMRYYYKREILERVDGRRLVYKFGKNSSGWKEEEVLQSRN
# Procedure, shortened: as §1
# ETV1 = ETV1 (Homo sapiens, UniProt P50549 1-477); conditions: protein: recombinant; tags: N-terminal GST; dsDNA, one strand shown
# Procedure, shortened: as §1
# Chain of ETV5 (P41161 whole entry): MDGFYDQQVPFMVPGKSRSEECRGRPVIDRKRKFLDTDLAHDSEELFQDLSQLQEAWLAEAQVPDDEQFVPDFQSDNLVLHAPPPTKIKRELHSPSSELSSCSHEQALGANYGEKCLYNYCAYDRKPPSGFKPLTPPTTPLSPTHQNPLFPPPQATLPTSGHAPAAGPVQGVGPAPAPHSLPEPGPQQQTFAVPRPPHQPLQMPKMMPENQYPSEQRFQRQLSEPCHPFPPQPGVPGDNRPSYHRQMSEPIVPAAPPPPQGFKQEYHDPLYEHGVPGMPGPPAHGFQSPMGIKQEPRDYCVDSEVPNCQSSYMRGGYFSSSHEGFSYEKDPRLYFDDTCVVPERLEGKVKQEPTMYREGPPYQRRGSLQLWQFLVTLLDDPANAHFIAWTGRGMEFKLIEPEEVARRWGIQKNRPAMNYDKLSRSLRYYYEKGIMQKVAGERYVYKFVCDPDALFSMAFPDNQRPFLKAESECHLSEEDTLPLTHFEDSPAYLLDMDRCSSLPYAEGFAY
# Chain of SPIB (Q01892 whole entry): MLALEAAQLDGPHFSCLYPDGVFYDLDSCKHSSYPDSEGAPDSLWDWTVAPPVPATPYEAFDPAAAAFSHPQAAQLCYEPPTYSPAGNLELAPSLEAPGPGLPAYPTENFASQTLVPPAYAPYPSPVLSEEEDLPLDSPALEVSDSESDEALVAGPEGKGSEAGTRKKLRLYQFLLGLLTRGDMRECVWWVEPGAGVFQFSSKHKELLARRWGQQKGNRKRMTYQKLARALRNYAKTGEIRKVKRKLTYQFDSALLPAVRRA
# Chain of ELF4 (Q99607 whole entry): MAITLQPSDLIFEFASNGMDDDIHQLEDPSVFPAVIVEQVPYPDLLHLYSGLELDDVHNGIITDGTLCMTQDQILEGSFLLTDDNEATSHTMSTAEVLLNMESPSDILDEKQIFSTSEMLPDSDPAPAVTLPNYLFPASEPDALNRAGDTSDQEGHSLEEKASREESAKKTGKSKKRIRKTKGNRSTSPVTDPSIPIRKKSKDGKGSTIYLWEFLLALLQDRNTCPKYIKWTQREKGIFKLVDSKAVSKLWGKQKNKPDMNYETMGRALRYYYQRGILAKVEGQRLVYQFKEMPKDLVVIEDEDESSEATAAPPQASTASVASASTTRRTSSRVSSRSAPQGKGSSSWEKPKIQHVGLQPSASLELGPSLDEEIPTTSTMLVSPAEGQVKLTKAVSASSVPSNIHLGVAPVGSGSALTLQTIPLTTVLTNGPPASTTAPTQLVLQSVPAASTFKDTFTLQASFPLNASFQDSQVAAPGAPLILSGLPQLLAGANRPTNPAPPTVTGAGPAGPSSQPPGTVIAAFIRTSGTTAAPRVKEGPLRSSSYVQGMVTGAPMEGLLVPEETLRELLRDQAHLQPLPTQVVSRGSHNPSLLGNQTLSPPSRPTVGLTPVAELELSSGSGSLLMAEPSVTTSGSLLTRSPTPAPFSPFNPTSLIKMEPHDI
# Chain of ELF1 (P32519 whole entry): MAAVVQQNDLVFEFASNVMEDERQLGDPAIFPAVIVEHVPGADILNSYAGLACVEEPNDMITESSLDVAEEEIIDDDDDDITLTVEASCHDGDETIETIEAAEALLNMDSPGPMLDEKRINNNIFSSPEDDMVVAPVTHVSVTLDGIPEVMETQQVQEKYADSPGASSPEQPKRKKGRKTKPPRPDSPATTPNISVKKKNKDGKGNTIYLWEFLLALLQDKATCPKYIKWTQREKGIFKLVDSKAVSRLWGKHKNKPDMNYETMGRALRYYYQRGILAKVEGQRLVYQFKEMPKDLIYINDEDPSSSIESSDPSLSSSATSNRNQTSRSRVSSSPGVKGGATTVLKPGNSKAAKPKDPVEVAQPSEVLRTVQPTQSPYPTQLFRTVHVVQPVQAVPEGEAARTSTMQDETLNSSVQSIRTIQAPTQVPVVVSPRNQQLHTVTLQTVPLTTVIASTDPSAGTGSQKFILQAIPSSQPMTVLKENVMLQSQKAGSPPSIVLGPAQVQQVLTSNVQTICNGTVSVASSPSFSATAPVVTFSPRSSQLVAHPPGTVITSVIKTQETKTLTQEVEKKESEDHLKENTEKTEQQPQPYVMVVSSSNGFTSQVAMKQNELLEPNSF
# Chain of HSF1 (Q00613 whole entry): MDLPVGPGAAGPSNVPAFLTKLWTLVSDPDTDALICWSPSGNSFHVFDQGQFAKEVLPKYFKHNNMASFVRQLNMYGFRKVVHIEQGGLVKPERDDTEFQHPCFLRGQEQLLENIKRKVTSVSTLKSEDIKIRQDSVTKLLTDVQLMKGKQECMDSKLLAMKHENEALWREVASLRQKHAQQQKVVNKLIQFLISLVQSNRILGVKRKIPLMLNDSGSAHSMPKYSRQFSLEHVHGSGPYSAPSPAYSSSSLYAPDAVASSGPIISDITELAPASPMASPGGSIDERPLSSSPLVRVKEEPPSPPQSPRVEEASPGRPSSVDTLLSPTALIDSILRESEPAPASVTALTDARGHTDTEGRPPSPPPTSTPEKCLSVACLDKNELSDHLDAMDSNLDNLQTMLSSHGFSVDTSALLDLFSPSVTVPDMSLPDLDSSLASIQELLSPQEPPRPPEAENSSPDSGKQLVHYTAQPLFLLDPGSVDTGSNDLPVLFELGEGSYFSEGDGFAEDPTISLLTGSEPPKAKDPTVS
# Chain of ETV1 (P50549 whole entry): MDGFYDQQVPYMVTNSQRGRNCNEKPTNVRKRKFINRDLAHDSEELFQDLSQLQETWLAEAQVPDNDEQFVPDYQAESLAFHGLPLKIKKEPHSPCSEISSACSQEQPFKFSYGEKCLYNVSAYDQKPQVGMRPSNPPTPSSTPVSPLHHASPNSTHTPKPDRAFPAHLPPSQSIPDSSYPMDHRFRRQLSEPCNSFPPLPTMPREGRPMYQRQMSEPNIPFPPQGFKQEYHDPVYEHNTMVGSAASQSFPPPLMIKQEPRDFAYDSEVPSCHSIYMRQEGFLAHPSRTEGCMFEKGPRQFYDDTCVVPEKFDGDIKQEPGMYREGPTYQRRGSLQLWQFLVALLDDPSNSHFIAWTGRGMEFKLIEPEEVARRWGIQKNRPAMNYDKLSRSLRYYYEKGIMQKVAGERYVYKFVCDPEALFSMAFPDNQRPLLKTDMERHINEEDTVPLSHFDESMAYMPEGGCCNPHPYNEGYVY
sequence,measurement,setting,value
AGATGC,binding signal,FLI1,"1.13 fold enrichment (6-mer frequency, TF over GST control)"
same,binding signal,ELK1,"1.14 fold enrichment (6-mer frequency, TF over GST control)"
same,binding signal,GABPA,"1.05 fold enrichment (6-mer frequency, TF over GST control)"
same,binding signal,ERG,"1.11 fold enrichment (6-mer frequency, TF over GST control)"
same,binding signal,ELF1,"1.04 fold enrichment (6-mer frequency, TF over GST control)"
same,binding signal,EHF,"1.08 fold enrichment (6-mer frequency, TF over GST control)"
same,binding signal,SPI1,"1.08 fold enrichment (6-mer frequency, TF over GST control)"
same,binding signal,SPIB,"1.09 fold enrichment (6-mer frequency, TF over GST control)"
same,binding signal,ELK3,"1.01 fold enrichment (6-mer frequency, TF over GST control)"
same,binding signal,FEV,"1.05 fold enrichment (6-mer frequency, TF over GST control)"
same,binding signal,ETV5,"1.09 fold enrichment (6-mer frequency, TF over GST control)"
same,binding signal,HSF1,"1.1 fold enrichment (6-mer frequency, TF over GST control)"
same,binding signal,SPIC,"1.11 fold enrichment (6-mer frequency, TF over GST control)"
same,binding signal,ELF4,"1.1 fold enrichment (6-mer frequency, TF over GST control)"
same,binding signal,ELK4,"1.29 fold enrichment (6-mer frequency, TF over GST control)"
same,binding signal,ETV2,"1.01 fold enrichment (6-mer frequency, TF over GST control)"
same,binding signal,ELF3,"1.09 fold enrichment (6-mer frequency, TF over GST control)"
same,binding signal,ETV1,"1.05 fold enrichment (6-mer frequency, TF over GST control)"
